Rows were chosen to be rich in hits. Some 1.9% of all compounds tested hit in one or more screens of this group.
Vif inh – HIV Vif inhibition; HEK293T cells, Vif self-association by quenched fluorescence, imaging, 24 h; inhibition, % at 7.49 µM; hit rate 0.35% among 340,000; AID 602346; in the data active = inhibition above about 50%, passing the limit was not always enough
Neddyl block – inhibitors of human cullin neddylation | hit rate 0.58% among 360,000 | AID 651699 | inhibition, % at 25 µM | TR-FRET cullin neddylation, biochemical | P61081+Q13564; in the data active = inhibition above about 36%
Target sequence (P61081 whole entry, looked up): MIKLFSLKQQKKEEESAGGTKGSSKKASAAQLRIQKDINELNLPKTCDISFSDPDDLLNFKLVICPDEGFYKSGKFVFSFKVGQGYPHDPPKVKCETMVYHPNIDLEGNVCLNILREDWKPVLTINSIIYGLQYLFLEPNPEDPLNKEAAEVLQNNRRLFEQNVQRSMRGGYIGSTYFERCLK
Target sequence (Q13564 whole entry, looked up): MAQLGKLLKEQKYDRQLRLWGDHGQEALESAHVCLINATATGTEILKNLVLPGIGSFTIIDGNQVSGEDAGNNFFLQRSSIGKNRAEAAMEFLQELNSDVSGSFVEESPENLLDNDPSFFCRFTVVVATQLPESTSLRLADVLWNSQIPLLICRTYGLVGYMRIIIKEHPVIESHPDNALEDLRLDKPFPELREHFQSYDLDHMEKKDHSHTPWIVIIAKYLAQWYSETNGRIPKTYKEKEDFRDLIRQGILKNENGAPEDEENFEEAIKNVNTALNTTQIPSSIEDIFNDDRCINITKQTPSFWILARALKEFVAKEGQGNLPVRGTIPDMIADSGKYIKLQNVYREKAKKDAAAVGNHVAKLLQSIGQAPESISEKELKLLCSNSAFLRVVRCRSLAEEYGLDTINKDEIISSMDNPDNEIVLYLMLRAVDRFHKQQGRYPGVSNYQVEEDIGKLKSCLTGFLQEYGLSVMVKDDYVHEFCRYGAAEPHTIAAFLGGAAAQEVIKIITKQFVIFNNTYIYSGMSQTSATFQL
dFosB act – mouse delta FosB homodimer activation. P13346. purified delta FosB, TAMRA-CDK5 oligo fluorescence polarization; percent of positive-control signal above neutral wells. activation, % at 25 µM. hit rate 0.99% among 340,000. AID 493131;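 active = mean activation above about 17%, with every replicate also reaching it, limit read from the data, passing the limit was not always enough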
A1 inh – inhibitors of the anti-apoptotic protein A1, read as caspase activation. MEF A1-2A-BIM cells, Caspase-Glo 3/7 luminescence, 3 h; percent of clofoctol response, vehicle zero. caspase activation, % (test concentration not listed). hit rate 0.066% among 330,000. AID 2462;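 active = over half of replicate activation scores above 10%, or exactly half above 10 with the replicate mean above 10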
GSIS activator – GLuc luminescence reporter in INS-1E cells, primary screen for activators of glucose-dependent secretion of insulin. INS-1E GLuc reporter insulin secretion, 2-3 h. activation, % at 16.6 µM. hit rate 0.61% among 370,000. AID 743287;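 active = lowest replicate activation of at least 40%, so every replicate reaches that level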
Neddyl inh conf – confirmation of human cullin neddylation inhibitors | hit rate 13% among 1,800 | calls only at 25 µM | TR-FRET cullin neddylation biochemical assay | AID 652217 | shares compounds with Neddyl block; in the data active = inhibition above about 40%;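 note: neddylation substrate is the cullin 1 ring ligase complex with SKP2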
Hits are given with their value.

What do the screens show for `Cc1nn(CCCC(=O)N2CCc3ccccc3C2)c(=O)c2cc3sccc3n12`?
Vif inh: 85; Neddyl block: inactive; dFosB act: inactive; A1 inh: inactive; GSIS activator: inactive

Results for CCOC(=O)c1cn2nc(Oc3cccc(F)c3)ccc2n1 ?
Vif inh: inactive; Neddyl block: 41.3; dFosB act: inactive; A1 inh: inactive; GSIS activator: inactive; Neddyl inh conf: inactive

Results for O=C(N/N=C/c1sc(N2CCOCC2)nc1-c1ccccc1)c1ccccc1Cl ?
Vif inh: inactive; dFosB act: inactive; A1 inh: inactive; GSIS activator: inactive

How did Cc1nc(-c2cccc3ccccc23)ccc1C(=O)O do in these assays?
Vif inh: inactive; Neddyl block: 43; dFosB act: inactive; A1 inh: inactive; GSIS activator: inactive; Neddyl inh conf: inactive

What do the screens show for `Cc1ccc(-c2cc3nc(-c4ccccc4)cc(N)n3n2)cc1`?
Vif inh: inactive; Neddyl block: 44.5; dFosB act: inactive; A1 inh: inactive; Neddyl inh conf: inactive

Results for COc1ccc(C(=O)Nc2ccc3c(c2)OC[C@@H](C)NC[C@@H](C)[C@H](OC)CN(C)C3=O)cc1 ?
GSIS activator: inactive

Results for COc1ccc(CCNc2oc(-c3ccco3)nc2C#N)cc1 ?
Vif inh: inactive; Neddyl block: 45.3; dFosB act: inactive; A1 inh: inactive; GSIS activator: inactive; Neddyl inh conf: active

What do the screens show for `CC(C)(C)S(=O)N1Cc2cc(C(=O)Nc3ccc(-c4ccccc4)cc3)nc(-c3cccc(-c4cccc(F)c4)c3)c2[C@@H]1CCO` (stereo partly drawn)?
GSIS activator: 190

Results for COc1cc(/C=N/NC(=O)CCOc2ccccc2C)cc(Br)c1O ?
Vif inh: inactive; Neddyl block: 42.7; dFosB act: inactive; A1 inh: inactive; GSIS activator: inactive; Neddyl inh conf: active

How did CCCN(C)C[C@@H]1Oc2cc(C#CCC(C)C)ccc2S(=O)(=O)N([C@@H](C)CO)C[C@@H]1C do in these assays?
GSIS activator: inactive

How did O=C(N/N=C/c1c(O)n(-c2ccccc2Cl)c(=O)c2ccccc12)c1cccnc1 do in these assays?
Vif inh: inactive; Neddyl block: inactive; dFosB act: inactive; GSIS activator: inactive

What do the screens show for `CCNC(=O)[C@@H]1[C@@H](CO)[C@@H]2Cn3c(ccc(-c4ccccc4)c3=O)[C@@H]2N1Cc1ccccc1`?
GSIS activator: inactive

How did CNC[C@H]1Oc2ncc(Br)cc2C(=O)N([C@@H](C)CO)C[C@@H]1C do in these assays?
GSIS activator: inactive

What do the screens show for `C[C@@H]1CCCCO[C@@H](CN(C)Cc2ccc(Cl)c(Cl)c2)[C@H](C)CN([C@H](C)CO)C(=O)c2cc(NS(=O)(=O)c3ccc(F)cc3)ccc2O1`?
GSIS activator: inactive

Results for COC(=O)C1C(O)=C(C=NCc2ccccc2)C(=O)CC1(C)C (stereo not drawn) ?
Vif inh: inactive; Neddyl block: inactive; dFosB act: inactive; A1 inh: inactive

What do the screens show for `COCc1[nH]nc2c1C(c1ccc(C)cc1)NC2=O` (stereo not drawn)?
GSIS activator: 50

How did Cc1c(C)c2ccc(OC(C)C(=O)NCCN3CCOCC3)c(C)c2oc1=O (stereo not drawn) do in these assays?
Vif inh: inactive; Neddyl block: 51.6; dFosB act: inactive; A1 inh: inactive; GSIS activator: inactive; Neddyl inh conf: inactive

What do the screens show for `N#Cc1cccc(-c2ccc(C3[C@@H]4CN(S(=O)(=O)c5ccccc5)C[C@H]3N4)cc2)c1` (stereo partly drawn)?
GSIS activator: inactive

What do the screens show for `CCOc1cc(/C=C(/C#N)c2nc3ccccc3[nH]2)ccc1OCc1ccc(C(=O)O)o1`?
Neddyl block: 38; dFosB act: inactive; A1 inh: inactive; GSIS activator: inactive; Neddyl inh conf: inactive

How did COCC#Cc1ccc2c(c1)O[C@@H](CN(C)Cc1ccccn1)[C@H](C)CN([C@@H](C)CO)S2(=O)=O do in these assays?
GSIS activator: inactive

Results for C[C@@H]1CN([C@@H](C)CO)C(=O)c2cc(NC(=O)C3CCCCC3)ccc2O[C@@H](C)CCCCO[C@@H]1CN(C)C(=O)Cc1ccccc1 ?
GSIS activator: inactive

How did N#CC(C#N)=Cc1cn(-c2ncc(C(F)(F)F)cc2Cl)c2ccccc12 do in these assays?
Neddyl block: 45.7; dFosB act: inactive; A1 inh: inactive; GSIS activator: inactive; Neddyl inh conf: inactive

What do the screens show for `Cc1ccc(NS(=O)(=O)c2cccs2)nc1`?
Vif inh: inactive; Neddyl block: 40.6; dFosB act: inactive; A1 inh: inactive; GSIS activator: inactive; Neddyl inh conf: inactive

How did COc1ccc(-c2cc3c(=O)n(CC(=O)NCc4ccccc4F)ncn3n2)cc1 do in these assays?
Vif inh: inactive; Neddyl block: inactive; dFosB act: inactive; A1 inh: inactive; GSIS activator: inactive

How did CO[C@@H]1CN(C)C(=O)c2cc(NS(C)(=O)=O)ccc2OC[C@@H](C)N(C(=O)NC(C)C)C[C@H]1C do in these assays?
GSIS activator: inactive

What do the screens show for `COC(=O)CSc1cnc2ccccc2n1`?
Vif inh: inactive; Neddyl block: inactive; dFosB act: inactive; A1 inh: inactive

How did CC(C)NC(=O)C(c1ccc(F)cc1)N(C(=O)CCC(=O)Nc1ccccn1)c1cccc(F)c1 (stereo not drawn) do in these assays?
Vif inh: 74; Neddyl block: inactive; dFosB act: inactive; A1 inh: inactive; GSIS activator: inactive

How did O=C(C[C@H]1C=C[C@H](NC(=O)Cc2cccnc2)[C@@H](CO)O1)NCc1ccc2c(c1)OCO2 do in these assays?
GSIS activator: inactive

What do the screens show for `COc1cccc(S(=O)(=O)N[C@H]2CC[C@@H](CC(=O)NCc3ccccc3)O[C@H]2CO)c1`?
GSIS activator: inactive

What do the screens show for `O=C(OCC(=O)N1CCN(C(=O)c2ccco2)CC1)c1cc(-c2ccc(Cl)c(Cl)c2Cl)nc2ccccc12`?
Vif inh: inactive; Neddyl block: inactive; dFosB act: inactive; A1 inh: inactive

How did CC1(C)Cc2c(sc3nc(-c4cccs4)n(N)c(=O)c23)CO1 do in these assays?
Vif inh: inactive; Neddyl block: 44; dFosB act: inactive; A1 inh: inactive; GSIS activator: inactive; Neddyl inh conf: inactive

What do the screens show for `CCOC(=O)c1cc2c(=O)n3ccccc3nc2n(CCOC)c1=NC(=O)c1ccncc1`?
Vif inh: inactive; Neddyl block: 63.4; dFosB act: inactive; A1 inh: inactive; GSIS activator: inactive; Neddyl inh conf: active

How did C[C@@H]1CN([C@@H](C)CO)C(=O)c2cc(NS(C)(=O)=O)ccc2O[C@@H](C)CCCCO[C@H]1CN(C)Cc1ccccc1 do in these assays?
GSIS activator: inactive
